Reference: the supplement of paper PMC10515830
Structures can show the parent of a compound that is named as a salt.

Key:
Settings in all cases: 10 µM; exposure time 6 h
[1] = tested on: Danio rerio larvae (5 dpf); experiment: difference in excitability vs DMSO (percentage points); higher = more excitable than DMSO
Outline: (§1)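 Wild-type 5 dpf zebrafish larvae in 96-well plates were given 100 µL egg water containing library compound at 10 µM final for 6 h. After 3 h of exposure, plates at 28.5 ℃ were photographed every 6 s during a 3-h programme of moving lines and 100 ms, 400Hz tones. Z-LaP Tracker (a DeepLabCut model) quantified each behaviour, averaged over 48 larvae per compound. Values are the compound mean minus the DMSO-vehicle control, in percentage points.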

[2] = tested on: Danio rerio larvae (5 dpf); experiment: difference in startle response vs DMSO (percentage points); higher = stronger startle than DMSO
Outline: as §1

[3] = tested on: Danio rerio larvae (5 dpf); experiment: difference in activity during first hour vs DMSO (percentage points); higher = more activity than DMSO
Outline: as §1

[4] = tested on: Danio rerio larvae (5 dpf); experiment: difference in habituation to acoustic stimuli vs DMSO (percentage points); higher = more habituation than DMSO
Outline: as §1

[5] = tested on: Danio rerio larvae (5 dpf); experiment: difference in combined optomotor response to red, green and blue moving lines vs DMSO (percentage points); higher = stronger optomotor response than DMSO
Outline: as §1

| Compound | difference in excitability [1] | difference in startle response [2] | difference in activity during first hour [3] | difference in habituation to acoustic stimuli [4] | difference [5] |
| --- | --- | --- | --- | --- | --- |
| NCCS [Cysteamine (hydrochloride)] | 4.79 | 3.78 | 3.89 | 0.254 | 14.5 |
| CCC(=O)NCC[C@@H]1CCc2ccc3c(c21)CCO3 [Ramelteon] | 33 | 0.219 | -13.3 | -1.29 | 6.65 |
| CCOC(=O)c1ncn2c1CN(C)C(=O)c1cc(F)ccc1-2 [Flumazenil] | 3.25 | 7.64 | 0.681 | 2.54 | 3.91 |
| CC12CC3CC(C)(C1)CC(N)(C3)C2 [Memantine (hydrochloride)] | 4.15 | -1.38 | 1.52 | 2.49 | 3.21 |
| C=C(CC)C(=O)c1ccc(OCC(=O)O)c(Cl)c1Cl [Ethacrynic Acid] | 4.29 | 4.46 | 19.4 | -1.45 | 6.1 |
| CC(=O)CCCCn1c(=O)c2c(ncn2C)n(C)c1=O [Pentoxifylline] | 11.4 | 2.26 | 8.3 | 4.08 | 6.01 |
| CNCCC=C1c2ccccc2CCc2ccccc21 [Nortriptyline (hydrochloride)] | 3.17 | 4.3 | -17.9 | -3.34 | -2.39 |
| CO/N=C(\C(=O)N[C@@H]1C(=O)N2C(C(=O)O)=C(COC(C)=O)CS[C@H]12)c1csc(N)n1 [Cefotaxime (sodium salt)] | 0.947 | 0.752 | 4.74 | 6.08 | 3.19 |
| Nc1nc(F)nc2c1ncn2[C@@H]1O[C@H](COP(=O)(O)O)[C@@H](O)[C@@H]1O [Fludarabine Phosphate] | 2.14 | -0.759 | 3.53 | -5.41 | 6.27 |
| CCc1cccc2c3c([nH]c12)C(CC)(CC(=O)O)OCC3 (stereo not given) [Etodolac] | -4.84 | 7.75 | 13.6 | 4.08 | 3.56 |
| CC(Oc1c(Cl)cccc1Cl)C1=NCCN1 (stereo not given) [Lofexidine (hydrochloride)] | 5.84 | 4.45 | 2.08 | 0.884 | 10.9 |
| CCS(=O)(=O)N1CC(CC#N)(n2cc(-c3ncnc4[nH]ccc34)cn2)C1 [Baricitinib] | 7.57 | -3.92 | 10.9 | -5.36 | 5.99 |
| CN1CCN2c3ncccc3Cc3ccccc3C2C1 (stereo not given) [Mirtazapine] | -3.43 | 3.21 | 17.5 | -1.46 | -7.5 |
| CCc1c2c(nc3ccc(OC(=O)N4CCC(N5CCCCC5)CC4)cc13)-c1cc3c(c(=O)n1C2)COC(=O)[C@]3(O)CC [Irinotecan (hydrochloride hydrate)] | 13.5 | -2.28 | 0.361 | 2.44 | 2.92 |
| COc1ccccc1Oc1c(NS(=O)(=O)c2ccc(C(C)(C)C)cc2)nc(-c2ncccn2)nc1OCCO [Bosentan] | 11.1 | -7.54 | 2.38 | 2.24 | -0.979 |
| C[C@@H](c1ncncc1F)[C@](O)(Cn1cncn1)c1ccc(F)cc1F [Voriconazole] | 4.54 | 3.6 | -18.9 | 3.51 | 5.07 |
| C=C1CC[C@H](O)C/C1=C/C=C1\CCC[C@]2(C)[C@@H]([C@H](C)/C=C/[C@H](C)C(C)C)CC[C@@H]12 [Vitamin D2] | 3.72 | -5.12 | 3.16 | 2.67 | 8.48 |
| NC(N)=Nc1nc(CSCC/C(N)=N/S(N)(=O)=O)cs1 [Famotidine] | -2.4 | -1.19 | -7.05 | 6.6 | -3.11 |
| NC(=O)c1cn(Cc2c(F)cccc2F)nn1 [Rufinamide] | 3.01 | 4.27 | 8.13 | 0.975 | 7.5 |

| Compound | difference in excitability [1] | difference in startle response [2] | difference in activity during first hour [3] | difference in habituation to acoustic stimuli [4] | difference [5] |
| --- | --- | --- | --- | --- | --- |
| CN(C)[C@@H]1C(O)=C(C(N)=O)C(=O)[C@@]2(O)C(O)=C3C(=O)c4c(O)cccc4[C@@](C)(O)[C@H]3[C@H](O)[C@@H]12 [Oxytetracycline] | -1.74 | -1.21 | 20.6 | 5.81 | -0.914 |
| CC(C)(C#N)c1cc(Cn2cncn2)cc(C(C)(C)C#N)c1 [Anastrozole] | 1.93 | -2.98 | -4.84 | -5.36 | 7.09 |
| CNCC(O)c1ccc(OC(=O)C(C)(C)C)c(OC(=O)C(C)(C)C)c1 (stereo not given) [Dipivefrin (hydrochloride)] | -3.61 | -15.1 | 46.2 | -2.07 | 2.48 |
| CCOc1ccccc1OCCN[C@H](C)Cc1ccc(OC)c(S(N)(=O)=O)c1 [Tamsulosin (hydrochloride)] | 25.5 | 3.47 | -3.28 | 1.9 | 1.52 |
| Cc1c(OCC(F)(F)F)ccnc1C[S@@+]([O-])c1nc2ccccc2[nH]1 [(R)-Lansoprazole] | 7.16 | 4.39 | 7.03 | -1.38 | 1.12 |
| CN1CCCC(n2nc(Cc3ccc(Cl)cc3)c3ccccc3c2=O)CC1 (stereo not given) [Azelastine (hydrochloride)] | 19.9 | 1.87 | -5.88 | -2.38 | 3.47 |
| CC/C=C\C/C=C\C/C=C\C/C=C\C/C=C\CCCC(=O)OCC [Eicosapentaenoic Acid ethyl ester] | 11.7 | 2.48 | -7.19 | 3.98 | 7.27 |
| Clc1ccccc1C(c1ccccc1)(c1ccccc1)n1ccnc1 [Clotrimazole] | -0.151 | 4.37 | -19.1 | -10.2 | -12.6 |
| CC1=C(C(=O)O)N2C(=O)[C@@H](NC(=O)[C@H](N)c3ccc(O)cc3)[C@H]2SC1 [Cefadroxil (hydrate)] | 4.89 | -1.88 | 6.54 | -3.34 | 7.44 |
| CN1C(=O)CC(C)(c2ccccc2)C1=O (stereo not given) [Methsuximide] | -3.21 | 8.76 | 7.45 | 4.76 | 10.3 |
| CCCCc1oc2ccccc2c1C(=O)c1cc(I)c(OCCN(CC)CC)c(I)c1 [Amiodarone (hydrochloride)] | 8.93 | -3.14 | 8.93 | -15.9 | -11.8 |
| CCN(CC)C(=O)/C(C#N)=C/c1cc(O)c(O)c([N+](=O)[O-])c1 [Entacapone] | 5.12 | -3.47 | 4.7 | 3.38 | 3.62 |
| O=C1CN2Cc3c(ccc(Cl)c3Cl)N=C2N1 [Anagrelide (hydrochloride)] | 11.5 | -3.44 | -9.48 | 7.77 | 3.07 |
| C#CCC(Cc1cnc2nc(N)nc(N)c2n1)c1ccc(C(=O)N[C@@H](CCC(=O)O)C(=O)O)cc1 (stereo not given in full) [Pralatrexate] | 7.8 | 7.47 | 0.4 | 4.28 | 4.2 |
| Nc1ccc(C(=O)NCC(=O)O)cc1 [4-Aminohippuric Acid] | 3.62 | 5.22 | 3.44 | -0.693 | 7.16 |
| OCCN1CCN(CCCN2c3ccccc3Sc3ccc(Cl)cc32)CC1 [Perphenazine] | 18.9 | -4.36 | 24 | -10.2 | 2.99 |
| CC#C[C@]1(O)CC[C@H]2[C@@H]3CCC4=CC(=O)CCC4=C3[C@@H](c3ccc(N(C)C)cc3)C[C@@]21C [Mifepristone] | 10.2 | -2.97 | -9.36 | 0.759 | 4.72 |
| CN/C(=N\CCSCc1nc[nH]c1C)NC#N [Cimetidine] | -1.49 | 2.86 | 11.1 | 4.18 | 8.46 |
